Bioassay records: PubChem BioAssay, National Center for Advancing Translational Sciences (NCATS)
In the library only some 19% were active in any assay of this set; here they are far more common.
TDP1 block: blocks human tyrosyl-DNA phosphodiesterase 1. recombinant TDP1, AlphaScreen DNA substrate cleavage. Potency, µM (highest dose often 130 µM), inactives show at the highest dose activity change, negative = inhibition, hits mostly inhibitors. hit rate 0.28% among 350,000. AID 485290; note: potency is the fitted concentration of half-maximal effect; nearly all actives have a fitted effect of over 40% in size
Target sequence (Q9NUW8 whole entry, looked up): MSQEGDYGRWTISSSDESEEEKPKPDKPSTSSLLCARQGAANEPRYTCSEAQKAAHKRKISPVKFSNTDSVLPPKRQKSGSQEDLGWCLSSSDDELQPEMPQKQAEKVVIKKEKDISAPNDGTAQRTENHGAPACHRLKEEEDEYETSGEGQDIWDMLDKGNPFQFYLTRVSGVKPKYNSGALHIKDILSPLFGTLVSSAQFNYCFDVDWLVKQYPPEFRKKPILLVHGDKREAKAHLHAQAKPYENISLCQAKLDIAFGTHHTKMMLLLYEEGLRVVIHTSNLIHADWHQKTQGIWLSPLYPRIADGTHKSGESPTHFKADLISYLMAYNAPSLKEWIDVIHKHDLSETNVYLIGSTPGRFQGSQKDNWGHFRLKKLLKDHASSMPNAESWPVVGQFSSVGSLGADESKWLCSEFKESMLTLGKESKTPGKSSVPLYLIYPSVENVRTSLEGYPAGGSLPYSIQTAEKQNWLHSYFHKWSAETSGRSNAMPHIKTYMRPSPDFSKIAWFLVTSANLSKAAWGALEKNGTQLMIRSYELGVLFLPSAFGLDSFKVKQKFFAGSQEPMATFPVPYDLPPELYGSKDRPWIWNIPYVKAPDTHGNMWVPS
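Compounds were preincubated with Tdp1 (1 nM final) for 15 min at room temperature before substrate (15 nM final) started a 5 min reaction; beads (10 ug/ml final) were then added for 10 min before AlphaScreen detection.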
TDP1 cell noCPT: qHTS for Inhibitors of human tyrosyl-DNA phosphodiesterase 1 (TDP1): qHTS in cells in absence of CPT | DT40 Tdp1-/- hTDP1 cells, no CPT, ATP luminescence, 48 h | hit rate 15% among 420,000 | Potency, µM (doses to about 46.2 µM), for the others: at the top dose activity change, negative = growth inhibition, actives largely listed as inhibitors; note: potency is the fitted concentration of half-maximal effect; nearly all actives have a fitted effect of over 55% in size
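No-CPT arm: Tdp1-/-;hTDP1 DT40 cells (400/well) plus compounds, incubated ≥48 hr at 37 °C. Readout CellTiter-Glo luminescence.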
Giardia kill: kills Giardia lamblia; Giardia lamblia trophozoite viability; activity change, % at 7.66 µM, hits read low; hit rate 0.15% among 340,000; AID 540267; in the data active = activity change below about -80%; inconclusive = between about -30% and that limit;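 note: parasites exposed to compound for two days anaerobically before the ATP read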
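Viability, read as ATP luminescence: trophozoites at 100 cells/well, compound added, 48 hrs anaerobic at 37 deg C, then 15-30 min room-temperature development before reading.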
DT40 TDP1 CPT: growth inhibition of DT40 Tdp1-/-;hTDP1 cells with camptothecin (screen for TDP1 inhibitors); chicken DT40 Tdp1-/-;hTDP1 cells + 20 nM CPT, ATP luminescence, 48 h; Potency, µM (highest dose often 46.2 µM), inactives show top-dose activity change, negative = growth inhibition, hits mostly inhibitors; hit rate 12% among 420,000; AID 686979; note: potency is the fitted concentration of half-maximal effect; nearly all actives have a fitted effect of over 55% in size
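Chicken DT40 Tdp1-/- cells complemented with human TDP1, 400 cells/well, exposed to compounds plus 20 nM camptothecin for at least 48 h at 37 C; viability read as ATP content by CellTiter-Glo luminescence.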
ELG1 DNA repair: blocks ELG1-dependent DNA repair in HEK293T cells | HEK293T ELG1-luciferase reporter, luminescence, 16 h; DNA damage induced by 5-fluorouridine | hit rate 2.3% among 330,000 | AID 504467 | Potency, µM (titrated, usually from 46.1 µM), inactives show at the highest dose activity change, negative = inhibition, usual class: inhibitors; note: potency is the fitted concentration of half-maximal effect; nearly all actives have a fitted effect of over 55% in size
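In this reporter screen, reduction of luminescence relative to DMSO vehicle indicated activity. Compounds and 5-fluorouridine were added together to 2,000 cells per well, incubated for 16 hr at 37 °C, then developed with ONE-Glo.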
IL1B secr inh: inhibitors of inflammasome signaling (IL-1 beta secretion). THP-1 LPS/ATP IL-1B secretion, AlphaLISA, 16 h; active compounds read low. activity change, % at 57.5 µM. hit rate 4.7% among 360,000. AID 743279; in the data active = activity change below about -50%; inconclusive = mostly about -30% to -49%
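THP-1 cells pretreated 1 hr with compounds (up to 57.5 uM final), then stimulated with LPS (250 ng/mL final) plus ATP (1.25 mM final); secreted IL-1B measured by AlphaLISA after 16 hr, decreased signal indicating inhibition.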
An asterisk follows results filed as active; ? = inconclusive; · = not tested or not shown; [ ] = dose if it differs, or a comment. Unless noted, calls come from the whole dose curve; as a rule, active = well fitted curve in the direction sought with a large enough effect; inconclusive = small, poorly fitted or top-dose-only effect, or another doubt; inactive = no such curve, though single readings can be large; an effect the other way counts as inactive or inconclusive. % is set by controls: 0 for no effect and ±100 for the full control effect.

SMILES	TDP1 block	TDP1 cell noCPT	Giardia kill	DT40 TDP1 CPT	ELG1 DNA repair	IL1B secr inh
O=S(=O)(NCc1nc2cccnc2n1Cc1ccc(F)cc1)c1ccc2c(c1)CCCC2	7.7%	?	·	18.4µM*	·	·
CC1=NN(c2ccc(Cl)cc2)C(=O)/C1=C\c1cccn1-c1ccc(S(N)(=O)=O)cc1	8.1%	14.6µM*	-5.6	?	-17.2%	?
Cc1ccccc1SCC(=O)Nc1cc(S(=O)(=O)N2CCOCC2)ccc1N1CCOCC1	·	?	-1.6	16.4µM*	?	-29.5
O=C(CCCN1C(=O)/C(=C/c2ccccc2Cl)SC1=S)NNC(=O)c1cccnc1	7.0%	?	32.6	?	8.3%	-7.2
COC(=O)[C@@]1(Sc2ccc(C)cc2)CC(=O)N[C@@H]1c1ccc(C(F)(F)F)cc1	·	20.6µM*	·	14.6µM*	·	?
Cc1ccc(Cl)cc1NC(=O)COC(=O)CCN1C(=O)C2CC=CCC2C1=O (stereo not given)	-1.8%	-12.1%	-2.1	-4.3%	-1.4%	4.1
COc1ccc(C(NC(=O)C2CCN(CCCOc3ccccc3)CC2)c2cccs2)cc1 (stereo not given)	·	?	·	?	·	-56.4*
CCOC(=O)c1ccc(-c2c(-c3ccc4c(c3)OCO4)noc2C)cc1F	·	?	-1.0	15.8µM*	-12.3%	20.5
COC(=O)[C@@]12C[C@@H](CC(=O)NCCCCc3ccccc3)C(=O)N(Cc3ccco3)C1=CCC(C)(C)C2	·	?	·	16.4µM*	·	?
COc1ccc(CCNc2cc(C)nc3c(-c4ccccc4)cnn23)cc1OC	-2.3%	29.1µM*	10.0	?	?	?
CCc1noc(C)c1C(=O)Nc1ccc(F)c(F)c1	0.8%[0.505 µM]	12.1%	-1.9	-1.6%	12.7%	12.3
O=C(Nc1ccc(Cl)cn1)c1ccc(Oc2ccccc2)cc1	·	?	-13.6	3.0%	?	-67.0*
O=C(OC(C(=O)NCc1ccc(F)cc1)c1ccccc1)c1ccco1 (stereo not given)	·	-16.8%	-17.4	16.2%	17.6%	-5.5
CS(=O)(=O)c1ccc(C(=O)N(CCc2ccccc2)Cc2ccccc2)cc1	2.8%	-2.5%	?	-22.8%	9.7%	-2.3
O=C1CCCC2=C1C1(CCCCC1)N=C(Nc1nc3ccccc3s1)N2	2.0%	?	-4.7	18.4µM*	·	26.9
Cc1c(OC(C)C(=O)NCc2ccccn2)ccc2c3c(c(=O)oc12)CCCC3 (stereo not given)	5.9%	?	-13.2	13µM*	?	-27.7
Cc1cc(NC(=O)c2cnn3c(C(F)F)cc(-c4ccccc4)nc23)no1	4.0%	9.2µM*	-5.6	14.6µM*	8.2µM*	-12.4
Cc1ccc(OCc2cc(C(=O)N(C)Cc3cnn(C)c3)no2)cc1C	·	?	·	-23.1%	·	9.4
CC(Cc1cccnc1)NC(=O)c1cc(COc2ccc(F)cc2Cl)on1 (stereo not given)	6.1%	23.1µM*	-1.9	20.6µM*	11.9%	-14.1
CC(=O)C1=CCC(c2ccc(C(C)C)cc2)N(S(=O)(=O)c2ccc(C)cc2)C1 (stereo not given)	·	?	·	-102.1%	·	?
CCCNC(=O)C1(C)CCN(Cc2ccc(C(=O)OCC)cc2)C1 (stereo not given)	·	16.4µM*	·	?	·	41.2
CC(C)(C)OC(=O)N1CC=C2C(C#N)=C(N)C(C#N)(C#N)[C@H](c3cccnc3)[C@H]2C1	4.6%	?	-14.7	-26.7%	?	-9.3
COc1cccc(-c2nn(-c3ccc(C)cc3)cc2C(=O)N2CCN(C3CCS(=O)(=O)C3)CC2)c1 (stereo not given)	0.6%	4.0%	?	-11.6%	?	-22.7
CC1(C(=O)NS(=O)(=O)c2cccs2)CCN1C(=O)C1(c2ccc(Cl)cc2)CCC1 (stereo not given)	·	-1.9%	·	5.4%	·	0.0
COc1ccc(-c2ccc(C3C4C=CCC(C)C4C(=O)N3Cc3ccccc3)c(F)c2)cc1OC (stereo not given)	9.7%	·	-20.5	·	·	·
SMILES	TDP1 block	TDP1 cell noCPT	Giardia kill	DT40 TDP1 CPT	ELG1 DNA repair	IL1B secr inh
O=C(COc1ccc2ccccc2c1)NCC1CCCO1 (stereo not given)	·	-29.6%	15.9	-3.2%	?	-1.0
O=C1CCC[C@@H]2C[C@@]3(C[C@@H]4CCN1[C@H]24)Nc1cc(Cl)c(Cl)cc1NC3=NCc1ccccc1	·	20µM*	-17.2	18.4µM*	·	-18.6
COc1ccccc1C(=O)NCC(c1ccco1)N1CCc2ccccc21 (stereo not given)	3.1%[0.505 µM]	23.1µM*	12.0	14.6µM*	-14.3%	1.0
COc1cccc(C(=O)Nc2nc(-c3ccc(S(=O)(=O)N4CCOCC4)cc3)cs2)c1	5.6%	11.6µM*	-6.4	20.6µM*	?	?
CCc1ccc(-n2nnc(-c3nc(-c4cccs4)no3)c2N)cc1	2.6%	?	·	-27.8%	·	·
O=C(CSc1nnc2scc(-c3ccc(Cl)cc3)n12)Nc1ccccc1F	·	?	·	-18.5%	·	·
CC1(C(=O)NCCCNc2ncc(C(F)(F)F)cc2Cl)C=CCN1C(=O)c1ccccc1 (stereo not given)	2.6%	?	11.7	?	24.1%	-77.2*
C=CCc1cc(F)c(S(=O)(=O)N2CCN(S(=O)(=O)c3ccc4c(c3)OCCO4)CC2)cc1F	-0.5%	·	·	·	·	·
CC(=O)c1ccc(N2CCN(C(=O)Nc3ccc(F)cc3)CC2)cc1	1.8%	·	·	·	?	·
CCN1C(=O)N(C)[C@@H](c2ccccc2)C(C(C)=O)=C1C	11.4%[21 µM]	-21.4%	3.1	-4.6%	·	19.0
CC1(NC(=O)CCNC(=O)c2ccc(C(C)(C)C)cc2)CCS(=O)(=O)C1 (stereo not given)	0.8%	-11.0%	-8.0	12.3%	8.2%	-1.4
Cc1cc(CN2CCCC(CO)(Cc3cccc(Cl)c3)C2)n[nH]1 (stereo not given)	2.4%	-25.2%	-0.4	13.4%	8.9%	-5.9
COc1ccc(OC)c(NC(=O)Nc2nc(CN)cs2)c1	·	?	·	?	·	-7.7
CC(=O)Nc1ccc(C2=NNC(=Nc3cccc(S(=O)(=O)N(C)C)c3)SC2)cc1	4.8%	5.8µM*	24.8	6.51µM*	?	-79.4*
O=C(Nc1cccc2ccccc12)c1csc(COCCO)n1	·	-45.1%	·	-58.4%	·	-2.6
COc1ccc(/C=N/NC(=O)C(O)(c2ccccc2)c2ccccc2)cc1OC	5.3%	?	-7.0	-7.5%	6.1%	0.0
Cc1ccccc1C(=O)Nc1ccc(Br)c(C)n1	6.8%	9.2µM*	17.6	?	?	-2.9
O=[N+]([O-])c1ccc(Cl)c(C[n+]2cccc3ccccc32)c1	·	18.4µM*	-12.8	20.6µM*	-13.6%	15.8
C=C1C(=O)[C@]23C[C@H]1CC[C@H]2[C@]1(C)[C@@H](OC(C)=O)CC[C@@](C)(C(=O)O)[C@H]1C[C@@H]3OC(C)=O	·	4.11µM*	·	2.06µM*	·	-99.2*
